# Compound activity: PubChem BioAssay, National Center for Advancing Translational Sciences (NCATS)
# HCV inh = inhibitors of hepatitis C virus infection | Huh7.5.1 HCVcc-Cre infection, luciferase reporter, 44 h | Potency, µM (titrated, usually from 41.8 µM), hits mostly inhibitors | actives 3.4% (n = 340,000); active = well fitted inhibition curve with a large enough effect; inconclusive = small, poorly fitted or top-dose-only effect, or another doubt; inactive = no such curve, though single readings can be large or run the other way
#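 Whole-lifecycle infectious HCVcc-Cre system; cells 1,000/well, compound then virus (~0.5 moi) added 4 h after plating, 44 h culture. Luciferase read 15 sec following 15 min substrate incubation, room temp.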
# Lassa entry inh = Lassa virus entry inhibition | Potency, µM (highest dose often 37.9 µM), actives largely listed as inhibitors | actives 1.2% (n = 300,000) | Lassa virus pseudotype entry inhibition, cell reporter; calls by dose curve; tested in HEK293 cells; also: nearly all actives have a fitted effect of over 50% in size
# VACV mCherry inh = inhibitors of vaccinia virus infection (mCherry reporter signal) | Vaccinia virus mCherry reporter infection, fluorescence | Potency, µM (top dose mostly 36.5 µM), actives largely listed as inhibitors | actives 0.63% (n = 310,000); calls by dose curve; tested in A549 cells; also: nearly all actives have a fitted effect of over 35% in size
# HCMV inh = human cytomegalovirus inhibition; HFF cells, HCMV-luciferase reporter, 72 h; active compounds read low; activity change, negative = inhibition, % at 57.5 µM; actives 4.5% (n = 410,000); AID 1259415; in the data active = activity change below about -60%; inconclusive = no clear call, values can overlap the other calls; inactive = above about -39%
#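 HFF cells seeded 16 h at 37C, treated with compounds, infected with luciferase-reporter HCMV at MOI 1 PFU/cell; luciferase read at 72 h post infection, normalized to buffer-only and Salinomycin controls.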
# Marburg entry inh = inhibitors of Marburg virus binding or cell entry | Marburg virus pseudotyped entry inhibition, cell reporter | AID 540276 | Potency, µM (titrated, usually from 37.8 µM), hits mostly inhibitors | actives 1.8% (n = 300,000); calls by dose curve; tested in HEK293 cells
# Vaccinia Venus = vaccinia inhibition (Venus reporter); Potency, µM (series often up to 36.5 µM), usual class: inhibitors; AID 720580; Vaccinia virus Venus reporter expression, fluorescence; actives 0.46% (n = 330,000); calls by dose curve; tested in A549 cells; also: nearly all actives have a fitted effect of over 30% in size
# Hits are given with their value; n = inactive; u = inconclusive; x = no result shown; [ ] = remark or other dose. Shown are actives, neighbours in structure and some others; about 7.8% of the full set was active somewhere.
SMILES,HCV inh,Lassa entry inh,VACV mCherry inh,HCMV inh,Marburg entry inh,Vaccinia Venus
CCCCC(=O)N/N=C/c1ccc(-c2ccc([N+](=O)[O-])cc2)o1,u,n,n,u,n,n
COC1=C(Br)C(=O)c2ncccc2C1=O,u,u,n,-69.0,u,n
COC(=O)N/N=C(C)\C=C\c1ccco1,n,n,x,n,n,x
O=[N+]([O-])c1ccc(-c2nc(-c3ccc(F)cc3)c(-c3ccncc3)[nH]2)cc1,x,u,x,x,8.2µM,x
O=C(Nc1cccc(S(=O)(=O)N2CCOCC2)c1)c1cn(-c2ccccc2)nc1-c1ccccc1,n,u,n,-64,u,n
C=COCCCNc1ncnc2sc(-c3ccccc3)cc12,8.9µM,x,x,u,x,x
COC(=O)CCN(C(=O)C1CCN(S(=O)(=O)c2c(C)noc2/C=C/c2ccccc2F)CC1)c1ccccc1,x,n,n[7.34 µM],n,x,n[7.34 µM]
CCCn1c(=O)c2sccc2n2c(CCCC(=O)NC3CCC(C)CC3)nnc12 (configuration not stated),x,n,n,n,x,n
COc1ccc(OCC(=O)c2c[nH]c3ccccc23)cc1,n,x,n,n,n,n
O=[N+]([O-])c1ccc2nc(-c3ccncc3)[nH]c2c1,n,x,x,n,x,x
COc1cc2c(cc1Nc1nc(Nc3ccsc3C(N)=O)c3cc[nH]c3n1)N(C(=O)CN(C)C)CCC2(C)C,x,0.5µM,x,x,x,x
COc1ccc(NC(=O)CCCSc2ccccc2)cc1S(N)(=O)=O,n,n,n,u,n,n
CCOc1ccc(-c2nc(C(N)=O)c3c(n2)n(-c2ccc4c(c2)OCO4)c(=O)n3CC)cc1,x,n,n,n,n,n
Cc1cc(C)cc(Nc2cc(C(=O)NCCCN(C)C3CCCCC3)c3ccccc3n2)c1,x,n,n[7.34 µM],-99,u,n[7.34 µM]
CCC1=NN2C(=N)/C(=C\c3cccn3-c3ccc(Cl)cc3)C(=O)N=C2S1,u,n,n,-81,n,n
N#CC1=C2SC=C(c3ccc(Br)cc3)N2CCCC1=O,11µM,n,n,n,u,n
O=C(c1cccs1)N1N=C(c2ccccc2)CC1c1ccccc1 (configuration not stated),14µM,u,n,u,u,n
COc1ccc(SCCc2nnc(-c3ccccc3)o2)cc1,n,x,x,-98,x,x
Cn1c(SCc2ccc(F)cc2)nnc1-c1cnccn1,n,x,x,n,x,x
O=C1[C@@H]2[C@H]3[C@H](O)[C@H](O)CC(=NOC[C@@H](O)COCc4ccco4)[C@H]3CC[C@H]2C(=O)N1c1ccc(F)cc1F,x,x,x,x,n,x
Cc1ccc(C(=O)N2C(=O)C(c3ccccc3)Oc3ccccc32)cc1 (configuration not stated),n,u,u,n,7.9µM,u
COc1cc(CNCCCN2CCOCC2)c(Br)cc1OC(C)C,u,u,n,n,u,n
O=C1NC(=Nc2ccccc2)S/C1=C\c1cccnc1,n,x,x,n,x,x
Cc1ccc(NC(=O)c2ccc(NCc3ccc(F)cc3)nc2)cc1,n,n,n,-105,n,n
O=C(Nc1cccc(F)c1)c1ccc(CSc2ccccc2)o1,n,5.17µM,n,n,7.31µM,n
SMILES,HCV inh,Lassa entry inh,VACV mCherry inh,HCMV inh,Marburg entry inh,Vaccinia Venus
COc1cc(OC)cc(C(=O)Nc2ccc(N3CCOCC3)cc2N2CCOCC2)c1,u,x,x,n,x,x
NNc1nc2sc3c(c2c(=O)n1Cc1ccccc1)CCC3,u,n,n[7.34 µM],n,n,n[7.34 µM]
O=C(/C=C/c1ccc(S(=O)(=O)NCc2ccco2)cc1)NCc1ccccc1Cl,u,u,u,n,u,u
O=C(Cn1c(=O)n(-c2cccc(Cl)c2)c(=O)c2sc3ccccc3c21)N1CCCC1,x,n,n,-81,n,n
CCOC(=O)c1ccc(N2C(=O)c3n[nH]c(-c4ccco4)c3C2c2ccc([N+](=O)[O-])cc2)cc1 (configuration not stated),14µM,23µM,u,n,u,u
Cc1cc(Nc2cccc(C)c2C)n2cnnc2n1,x,n,n,n,n,n
COc1ccccc1CCN1CCCC(CN(C)CC(C)(C)CO)C1 (configuration not stated),n,u,n,n,13µM,n
CCS(=O)(=O)c1nc(S(=O)(=O)c2ccc(C)cc2)c(N2CCCC2)s1,n,x,n[7.34 µM],n,x,n[7.34 µM]
Cc1cc(C)cc(NC(=O)C(=O)NCC(c2cccnc2)N2CCc3ccccc32)c1 (configuration not stated),x,n,n,n,x,n
COc1cccc(-c2nc(CS(=O)(=O)CC(=O)Nc3ccc(F)cc3F)c(C)o2)c1,11µM,u,n,n,n,n
Cc1ccc2c(c1)c1c(n2CC(O)CNC(C)(C)C)CCCC1 (configuration not stated),u,x,n,n,x,n
